# Source: PubChem BioAssay
# HepG2 viability: counter-screen for TGF-b inhibitors: cytotoxicity in HepG2 cells. Potency, µM (titrated, usually from 46.1 µM), without a hit: at the top dose activity change, negative = cytotoxicity, usual class: cytotoxic. AID 588856. 410,000 compounds, 0.76% hits. HepG2 CAGA-GFP viability, ATP luminescence, 18 h
#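 HepG2 CAGA-GFP cells (1000/well, DMEM with 1% FBS) received compound, then TGF-beta at 500 pg/mL final, and were incubated 18 hours at 37 degrees C. Viability was read by CellTiter-Glo luminescence. Media-only wells were set as complete cell-killing and DMSO as no toxicity.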
# RORgamma inh: ROR gamma (mouse) transcription inhibition. P51450. Drosophila S2 Gal4-RORgamma UAS-luciferase reporter, 20 h. Potency, µM (titrated, usually from 53.6 µM), without a hit: at the highest dose activity change, negative = inhibition, actives largely listed as inhibitors. 310,000 compounds, 5.4% hits; also: % is scaled to controls: 0 for no effect and ±100 for the full control effect; nearly all actives have a fitted effect of over 60% in size
# Target sequence (P51450 whole entry, looked up, the tested form may be a part): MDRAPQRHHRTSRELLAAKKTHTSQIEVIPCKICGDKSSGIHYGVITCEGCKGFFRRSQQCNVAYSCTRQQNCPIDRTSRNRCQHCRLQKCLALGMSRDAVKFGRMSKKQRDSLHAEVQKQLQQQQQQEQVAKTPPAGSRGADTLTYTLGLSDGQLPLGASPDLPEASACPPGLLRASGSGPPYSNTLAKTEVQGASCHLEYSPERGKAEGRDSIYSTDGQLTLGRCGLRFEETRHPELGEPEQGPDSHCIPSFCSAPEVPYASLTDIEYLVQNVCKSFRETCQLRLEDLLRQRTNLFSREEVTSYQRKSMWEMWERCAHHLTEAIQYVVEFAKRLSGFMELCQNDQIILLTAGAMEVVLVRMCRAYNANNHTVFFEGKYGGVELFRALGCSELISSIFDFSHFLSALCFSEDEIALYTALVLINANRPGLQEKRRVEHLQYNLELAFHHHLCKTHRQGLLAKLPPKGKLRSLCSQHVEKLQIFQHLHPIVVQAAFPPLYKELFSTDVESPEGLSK
#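 Compounds are pin-transferred onto Drosophila Schneider cells expressing a copper-inducible Gal4–ROR gamma transactivation domain fusion. After 1 hr, copper sulfate is added to 700 uM final; luciferase is read 20 hr later.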
# S2 tox: reduces viability in counter-screen for ATXN expression inhibitors | Potency, µM (series often up to 56.7 µM), actives largely listed as cytotoxic | AID 651635 | S2 cells (HEK-293 line with an ATXN2-luciferase reporter) viability, CellTiter-Fluor protease fluorescence, 24 h | 400,000 compounds, 0.49% hits; also: nearly all actives have a fitted effect of over 40% in size
# ATXN2 expr inh: ATXN2 expression inhibition | 360,000 compounds, 0.72% hits | AID 1745845 | HEK-293 ATXN2-luciferase reporter, luminescence, 24 h | Potency, µM (top dose mostly 57 µM), without a hit: at the top dose activity change, negative = inhibition, actives largely listed as inhibitors; also: % is scaled to controls: 0 for no effect and ±100 for the full control effect; nearly all actives have a fitted effect of over 55% in size
#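 qHTS (up to 57 uM final) was run with 24 h compound exposure of reporter cells at 37 °C. Each well was multiplexed: SteadyGlo luminescence measured ATXN2-luciferase expression after a fluorogenic Gly-Phe-AFC viability readout (25 uM final).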
# VP16 counter: counter-screen for ROR gamma inhibitors: Gal4-VP16 reporter | Drosophila S2 Gal4-VP16 UAS-luciferase, luminescence, 20 h | 310,000 compounds, 3.5% hits | Potency, µM (highest dose often 53.6 µM), without a hit: top-dose activity, negative = inhibition, most hits filed as inhibitors;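 also: Gal4-VP16 expression switched on by copper sulfate through the metallothionein promoter; % is scaled to controls: 0 for no effect and ±100 for the full control effect; nearly all actives have a fitted effect of over 50% in size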
# TGFb inhibitor: inhibitors of TGF-b signaling. HepG2 CAGA-GFP TGF-b/SMAD3 reporter, GFP fluorescence, 18 h; TGF-beta stimulated, 500 pg/mL final. Potency, µM (series often up to 46.1 µM), without a hit: at the top dose activity, negative = inhibition, actives largely listed as inhibitors. 410,000 compounds, 1.2% hits. AID 588855; also: % is scaled to controls: 0 for no effect and ±100 for the full control effect; nearly all actives have a fitted effect of over 65% in size
#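 First, reporter cells (HEPG2 CAGA-GFP) rested 2 h at 37 degrees C. Next, compounds were pinned in and TGF-beta added to 500 pg/mL final. After 18 h, GFP was imaged per cell and summed per well.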
# * hit, by the source's call; i = inactive; ? = inconclusive; . = no result given. An excerpt weighted towards active compounds, which were near 6.3% of everything screened. Calls follow the shape of the dose curve; as a rule, active = well fitted curve in the direction sought with a large enough effect; inconclusive = small, poorly fitted or top-dose-only effect, or another doubt; inactive = no such curve, though single readings can be large; an effect the other way counts as inactive or inconclusive. Potency is read from the fitted curve at half-maximal effect.
SMILES,HepG2 viability,RORgamma inh,S2 tox,ATXN2 expr inh,VP16 counter,TGFb inhibitor
CN[C@@H](C)[C@H]1[C@H](O)C[C@@]2(C)[C@@H]3CC[C@H]4C(C)(C)[C@@H](NC)CC[C@@]45C[C@@]35CC[C@]12C,.,.,.,-1%,.,.
CCc1ccc(C(N)=S)cc1,8%,11µM*,i,9%,-17%,-3%
COc1cc(NC(=O)Cn2nc(C(F)(F)F)c(Br)c2C)cc([N+](=O)[O-])c1,-57%,?,i,?,18µM*,?
CCC(C)c1ccc(NC(=S)NCc2cccs2)cc1 (centres undefined),-45%,7.1µM*,i,34%,11µM*,?
COC(=O)c1cc2c(n1S(=O)(=O)c1ccc(C)cc1)C(=O)C(=O)c1[nH]cc(C(=O)OCc3ccccc3)c1-2,0.71µM*,.,4.7µM*,3µM*,.,?
COc1ccccc1-c1nnc(NC(=O)C(C)SC2=NCCS2)s1 (centres undefined),-32%,13µM*,?,12%,?,-26%
CNC(=S)NCc1ccc2[nH]c3c(c2c1)CCCC3,-8%,18µM*,i,-25%,-14%,-3%
CCOC(=O)c1cnc(-n2nc(C)cc2C)nc1NC,1%,1.6µM*,i,7%,5.6µM*,?
CN(C)CCCN(C(=O)c1ccco1)c1nc2cc3c(cc2s1)OCO3,-30%,-10%,i,14µM*,-20%,-19%
CCCC(=O)OCCNc1cc(Sc2nc3ccccc3[nH]2)c2nonc2c1[N+](=O)[O-],6.3µM*,2.8µM*,?,?,3.2µM*,?
COc1ccccc1NC(=S)NC1CCCCCC1,-12%,6.3µM*,i,-4%,4µM*,2%
OC1(c2ccc3c(c2)CN(Cc2ccccn2)CCO3)CCN(c2ccccc2F)CC1,.,.,i,.,.,.
O=C(Nc1ccc(Cl)cc1)Nc1ccc(N2CCOCC2)cc1,18%,21%,i,4%,9%,-1%
O=C(C[n+]1ccc2ccccc2c1)c1ccc(F)cc1,-49%,.,.,.,.,?
CC[n+]1ccc(/C=C/c2c[nH]c3ccccc23)cc1,-23%,15%,i,?,13µM*,120%
CC(=O)Nc1ccc(NC(=O)c2ccc(S(=O)(=O)N(C)c3ccccc3)cc2)cc1,-29%,.,?,.,.,-14%
O=[N+]([O-])c1cc2oc3c(c2c(C=NCc2ccncc2)c1O)CCCC3,-7%,13µM*,i,-13%,?,?
CC1=NS(=O)(=O)NC(C)(C)C1,1%,.,i,-16%,.,-7%
CC(=O)c1ccc(F)c(-c2cc(C)cc3c2OC(CNC(=O)Cn2nc(C)nc2C)C3)c1 (centres undefined),.,.,i,.,.,.
C=CCN1C(=O)NC(c2ccccc2)(C(F)(F)F)S/C1=C(\C#N)c1nnc(N2CCOCC2)n1-c1ccccc1 (centres undefined),-37%,5.6µM*,?,-36%,13µM*,-11%
COC(=O)c1ccc(CSc2nc3c([nH]c4ccccc43)c(=O)n2-c2ccc(Cl)cc2)o1,-21%,.,i,13%,.,-1%
COCCCN(C(=S)Nc1c(C)cc(C)cc1C)C(C)c1ccccn1 (centres undefined),-1%,14µM*,i,-15%,?,-14%
N#Cc1cccc(Nc2c3c(nc4ccccc24)CCC3)c1,-48%,-32%,i,-21%,1%,?
CC(C)c1ccc(N(CC(=O)NCCCN2CCOCC2)S(=O)(=O)c2ccccc2)cc1,-3%,.,i,15%,.,5%
COc1cc(Cl)c(C)cc1NC(=O)CN1CCN(C(=O)c2cccs2)CC1,-18%,.,i,.,.,-2%
SMILES,HepG2 viability,RORgamma inh,S2 tox,ATXN2 expr inh,VP16 counter,TGFb inhibitor
Cc1cccc(-n2ncc3c2CCCC3NC(=O)c2ccncc2)c1C (centres undefined),-3%,.,i,.,.,1%
Cc1nc2ccc(C(=O)N3CCc4c(cnc(C)c4CNC(=O)/C=C/c4cccs4)C3)cc2nc1C,.,.,i,.,.,.
CCOC(=O)c1cnc(-n2nc(C)cc2C)nc1NC1CCCCC1,-34%,0.35µM*,i,-11%,1.1µM*,?
Cc1ccc(OCC(=O)N/N=C/c2ccc([N+](=O)[O-])o2)cc1,10µM*,?,?,?,?,10µM*
O=C(Nc1nc(-c2ccc(F)c(F)c2)cs1)c1ccc(OCC2CCCO2)cc1 (centres undefined),-48%,-18%,?,?,-5%,?
Cc1cccc(Nc2c3c(nc4ccccc24)CCC3)c1,-32%,7.1µM*,i,?,?,?
O=c1[nH]c(NNC(=S)NCc2ccccc2)nc2c1C1(CCCCC1)Cc1ccccc1-2,-71%,2.5µM*,?,.,2.8µM*,?
CC(=O)Nc1nc(COc2ccccc2)cs1,-69%,2%,i,23%,-12%,?
NC(=S)N/N=C/c1c[nH]c2ccc(OCc3ccccc3)cc12,-37%,5µM*,.,.,4.5µM*,?
CC(C)c1ccc(NC(=O)c2cc3c([nH]c2=O)CC(C)(C)CC3=O)cc1,-25%,.,.,.,.,-16%
COC(=O)c1scc(-c2ccccc2)c1S(=O)(=O)Nc1cccc(C)c1C,-27%,.,i,6%,.,?
COc1cccc(-c2c(C(=O)N/N=C/c3ccco3)nnn2-c2nonc2N)c1,1%,11µM*,i,0%,-18%,2%
CCn1c(/C=C/Nc2ccccc2)[n+](CC)c2ccc(Cl)cc21,-12%,24%,?,-13%,1%,-1%
C#CCn1c(=NC(=O)CSC(C)=O)sc2cc(F)ccc21,-39%,2.5µM*,.,?,-29%,?
CCn1c(COc2ccc(C(C)C)cc2)nnc1SCC(=O)Nc1nccs1,-14%,11µM*,i,-1%,?,12%
O=C(CSCc1ccccc1)N/N=C/c1ccccc1OCc1ccccc1,-6%,-7%,i,11%,-5%,?
CCc1nc2ccc(C(=O)N(C)Cc3ccco3)cn2c1N(C)Cc1ccc(OC)cc1,-28%,.,i,?,.,-28%
C=CS(=O)(=O)O,.,.,i,.,.,.
COc1cc(/C=N\NC(=O)c2ccc(Cn3nc([N+](=O)[O-])c(Cl)c3C)o2)ccc1O,-16%,-3%,i,2%,8%,-10%
Cc1nn(-c2ccccc2)c(C)c1/C=N/n1c(-c2ccncc2)n[nH]c1=S,-13%,-28%,i,.,1%,-1%
N/C(=N\OC(=O)CC1CCCCC1)c1ccc([N+](=O)[O-])cc1,-2%,1%,i,2%,35µM*,-29%
